Hits are enriched below; roughly 2.8% of the tested compounds scored in any of these assays.
ERa coact inh – blocks coactivator binding to human estrogen receptor alpha; TR-FRET ER-alpha LBD / SRC-1 peptide, estradiol-bound; inhibition, % at 25.6 µM; hit rate 1.7% among 86,000; AID 629; P03372; in the data active = inhibition above about 50%;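 also: 0% = receptor plus peptide control and 100% = peptide only without receptor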
ERb coact inh – blocks coactivator binding to human estrogen receptor beta; Q92731; TR-FRET ER-beta LBD / SRC1-Cy5 peptide binding; receptor agonist-loaded with 1 µM estradiol; inhibition, % at 25.6 µM; hit rate 1.3% among 86,000;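 active = compounds whose percent inhibition of the receptor-coactivator binding signal exceeds about 50% in the single-dose screen, limit read from the data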;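 also: 0% = receptor plus peptide wells without compound and 100% = peptide-only wells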
Target sequence (Q92731 whole entry, looked up, the tested form may be a part): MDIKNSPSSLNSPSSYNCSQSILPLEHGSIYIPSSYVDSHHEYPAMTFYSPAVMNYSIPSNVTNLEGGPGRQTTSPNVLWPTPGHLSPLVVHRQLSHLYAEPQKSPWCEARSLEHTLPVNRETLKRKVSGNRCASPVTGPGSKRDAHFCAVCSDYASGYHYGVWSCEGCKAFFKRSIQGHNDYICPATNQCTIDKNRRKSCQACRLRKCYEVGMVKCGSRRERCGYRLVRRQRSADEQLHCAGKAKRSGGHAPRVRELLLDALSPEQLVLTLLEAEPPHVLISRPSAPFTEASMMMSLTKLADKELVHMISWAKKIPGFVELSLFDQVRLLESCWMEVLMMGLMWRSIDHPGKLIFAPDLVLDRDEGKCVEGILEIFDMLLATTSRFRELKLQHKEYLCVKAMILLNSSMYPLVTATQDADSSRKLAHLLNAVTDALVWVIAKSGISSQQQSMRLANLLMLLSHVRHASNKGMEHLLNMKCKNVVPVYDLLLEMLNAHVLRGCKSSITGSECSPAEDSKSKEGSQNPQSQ
ERa SRC1 pot – enhances coactivator binding to human estrogen receptor alpha; P03372; TR-FRET ERalpha-LBD/SRC-Cy5 coactivator binding, 2 h; 100 = basal binding, no effect; coactivator binding (% of control), % at 25.6 µM; hit rate 1.3% among 86,000; in the data active = activity above about 200%;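 also: binding measured in presence of low estradiol as agonist stimulus; 0% = peptide alone without receptor and 100% = receptor with peptide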
EphB4 ephrin blk – blocks human EphB4 binding to ephrin-B2 | hit rate 0.15% among 97,000 | inhibition, % at 7 µM | EphB4 LBD / TNYL-RAW-Alexa532 peptide, fluorescence polarization | P54760;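 active = inhibition above the screen-wide mean inhibition plus 3 SD, cut at about 15% in these data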;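 also: 0% = DMSO wells and 100% = excess unlabeled TNYL-RAW peptide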
Numbers without * were called inactive; . = no result shown; [ ] = another dose, or the depositor's remark.

SMILES | ERa coact inh | ERb coact inh | ERa SRC1 pot | EphB4 ephrin blk
C=CCn1cnc2scc(-c3ccc(C)cc3)c2c1=O | -3 | 5 | 90 | -5
CC(C)CNC(=O)c1c(N)n(/N=C/c2ccccn2)c2nc3ccccc3nc12 | 69* | 27 | 228*[fluorescence artefact?] | -6
O=C(N/N=C/c1cccc(Oc2ccc([N+](=O)[O-])cc2[N+](=O)[O-])c1)c1cncc(Br)c1 | 96* | 39 | 23 | 8
Cc1ccc(-c2nn(CC(=O)NC(C)c3ccccc3)c(=O)c3ccccc23)cc1 (stereo not given) | 27 | 1 | 207*[fluorescence artefact?] | -2
Cc1ccc(/C=c2\sc3nc(-c4ccccc4Br)nn3c2=O)o1 | 85*[fluorescence artefact?] | 66* | 60 | -11
COc1ccc(-c2ccc(-c3noc(-c4cccs4)n3)c(OC)n2)cc1 | 37 | 29 | 474* | -3
Cc1cccc(NC(c2ccc(O)cc2)c2ccc3ccc(C)nc3c2O)n1 (stereo not given) | 49 | 50 | 320*[fluorescence artefact?] | 0
CCN1CCN(Cc2c(O)c(Cl)cc3c(C)cc(=O)oc23)CC1 | 48 | 63* | 42 | 13
COc1cccc(C(=O)Nc2ccc(-c3nc4ccccc4o3)c(O)c2)c1 | 60*[fluorescence artefact?] | 36 | 150 | -1
O=C(Nc1ccc2c(c1)OCCO2)C1CCCN(S(=O)(=O)c2cccnc2)C1 (stereo not given) | -7 | -10 | 106 | .
Cc1ccc(CC2CC(=O)N(c3cc(C)on3)C2=O)cc1 (stereo not given) | -10 | -15 | 201*[fluorescence artefact?] | 1
O=C(CSc1nnc(-c2cccnc2)o1)Oc1ccccc1 | . | . | . | 0
C=CCn1c2ccccc2c2nnc(SC(CC)C(=O)Nc3sc4c(c3C#N)CCCC4)nc21 (stereo not given) | . | . | . | 4
CSCCC1(C(=O)O)NC(c2ccccc2O)C2C(=O)N(C(C)C)C(=O)C21 (stereo not given) | 84*[fluorescence artefact?] | -4 | 112 | -11
O=C1COc2ccc(C(=O)CSc3nnc(Cc4cccs4)n3-c3ccc(Cl)cc3)cc2N1 | -1 | -6 | 96 | 5
Cc1nc2ccccc2c(=O)n1/N=C/c1c(O)ccc2oc3c(c12)CCCC3 | 80* | 25 | 95 | 4
C/C(N)=C(/C#N)C(=O)CSc1nnc(Nc2cccc(C)c2C)s1 | 52*[fluorescence artefact?] | 65* | 47 | -2
Cc1ccc(C(=O)CSC2=C(C#N)C(c3ccco3)C3=C(CC(C)(C)CC3=O)N2)cc1 (stereo not given) | 0 | -1 | 200* | -4
Cn1c(CNC(=O)c2ccc(Cl)cc2)nnc1SCC(=O)Nc1sc2c(c1C#N)CCCC2 | 37 | 34 | 250* | 3
Cc1ccc2cc(C#N)c(SCC(=O)NCc3ccco3)nc2c1 | 55*[fluorescence artefact?] | 35 | 237* | 1
O=c1nc2s/c(=C\c3ccco3)c(=O)n2nc1Cc1ccc(F)cc1 | 96*[fluorescence artefact?] | 88* | 4 | 4
O=C(Nc1ccccc1)c1sc2cc(C(F)(F)F)cnc2c1-c1cccs1 | 19 | 17 | 210*[fluorescence artefact?] | 3
O=C(c1ccc(F)cc1)N1CCN(c2cc(N3CCCCC3)c(F)cc2[N+](=O)[O-])CC1 | . | . | . | -1
O=C(c1c[nH]c2ccc(S(=O)(=O)N3CCC4(CC3)OCCO4)cc2c1=O)N1CCOCC1 | 10 | 11 | 88 | 17*
COc1ccc(CCNC(=O)CSc2nc3ccccc3o2)cc1 | 1 | -10 | 86 | 3
SMILES | ERa coact inh | ERb coact inh | ERa SRC1 pot | EphB4 ephrin blk
O=c1nc2n(c3ccccc13)Cc1ccccc1-2 | 10 | 5 | 137 | .
COc1ccccc1C(=O)Nc1cc(-c2nn3c(C)nnc3s2)ccc1C | . | . | . | -4
Cc1cccc(N2CCN(c3nc4ccccc4n4cnnc34)CC2)c1C | 54* | 29 | 54 | -1
O=C(NCCO)c1ccc2nc(-c3ccco3)c(-c3ccco3)nc2c1 | 64* | 87*[fluorescence artefact?] | 16 | 2
O=C(CSc1nnnn1-c1ccccc1)Nc1nsc(-c2ccccc2)n1 | 27 | 9 | 143 | 3
O=c1c2ccccc2nc(-c2ccco2)n1Cc1ccccc1 | 1 | -3 | 98 | 4
CCC(C)NS(=O)(=O)c1ccc(S(=O)(=O)N(CC(=O)Nc2ccccc2)CC2CCCO2)cc1 (stereo not given) | 15 | 17 | 106 | -7
COC(=O)C1=CN(CC2CCCO2)C=C(C(=O)OC)C1c1cc(OC)c(OC)c(OC)c1 (stereo not given) | -9 | -8 | 100 | -3
COC(=O)c1ccc(NC(=O)CN2C(=O)CSC2=O)cc1 | 1 | 8 | 319*[fluorescence artefact?] | -1
COc1ccc2c(c1)c(=O)oc1cc(OCC(=O)N3CCCC(C)C3)ccc12 (stereo not given) | 36 | 48 | 132 | -3
COc1ccc(-c2nnc(SCC(=O)c3cc(C)n(Cc4cccs4)c3C)o2)cc1 | 52*[fluorescence artefact?] | 38 | 303* | 1
COC(=O)c1cc(COc2ccc3c(c2)oc(=O)c2ccccc23)c(C)o1 | 30 | 23 | 230* | -4
CC(=O)Nc1ccc(N2CCN(C(C)=O)CC2)cc1 | 23 | 63* | 80 | 6
Cc1csc(NC(=O)C2CCCN(S(=O)(=O)c3ccc(Br)s3)C2)n1 (stereo not given) | -4 | -4 | 89 | -2
Cc1ccc(C(=O)OCc2cn3ccccc3n2)cc1 | -7 | -6 | 113 | .
Cc1cc(C)n(-c2nc(SCCN(C)C)c3c4c(sc3n2)COC(C)(C)C4)n1 | . | . | . | -8
C=CCNC(=O)c1ccc(Cn2c(=S)[nH]c3cc4c(cc3c2=O)OCO4)cc1 | 33 | 5 | 100 | -6
O=C(c1csc2c1CCCCC2)N1CCN(c2ncccn2)CC1 | . | . | . | 5
Cc1ccc(S(=O)(=O)Cc2ccc(C(=O)N3CCN(Cc4ccccc4)CC3)o2)cc1 | 61*[fluorescence artefact?] | 58* | 85 | .
COc1cccc(NC(=O)Cn2c(=O)n(CC3CCCO3)c(=O)c3ccccc32)c1 (stereo not given) | -2 | 4 | 104 | 7
CCc1ccc(/C=N/NC(=O)c2cc(C3CC3)nc3ccc(Br)cc23)s1 | . | . | . | 0
O=C(Nc1sc2c(c1C(=O)O)CCC2)c1ccccc1 | 79*[fluorescence artefact?] | 76* | 25 | 2
CCN(CC)C(=O)Sc1cccc2cccnc12 | 3 | 4 | 116 | 3
CCCc1[nH]nc2c1C(c1ccc(OC)c(Cn3nnc4ccccc43)c1)C(C#N)=C(N)O2 (stereo not given) | -2 | 16 | 83 | 17*
O=C(Nc1ccccc1F)C1CCCN(S(=O)(=O)c2cccc3cccnc23)C1 (stereo not given) | 3 | 53*[fluorescence artefact?] | 123 | -6
SMILES | ERa coact inh | ERb coact inh | ERa SRC1 pot | EphB4 ephrin blk
CCOC(=O)N1CCN(c2ncnc3c2oc2nc(C(C)C)c4c(c23)CCC4)CC1 | 7 | 29 | 312*[fluorescence artefact?] | .
Cc1ccc(/C=c2\sc3nc(-c4ccco4)nn3c2=O)o1 | 70* | 64*[fluorescence artefact?] | 113 | -5
CCCCOC(=O)CSc1nc(N)c(C#N)c(-c2ccc(OC)cc2)c1C#N | 61*[fluorescence artefact?] | 41 | 240*[fluorescence artefact?] | 1
O=c1cc(CN2CCN(Cc3ccccc3)CC2)c2cc(Cl)ccc2o1 | 7 | 60*[fluorescence artefact?] | 85 | -11
CC(C)(C)OC(=O)N1CCC(C(N)=O)CC1 | 6 | -7 | 109 | .
N=c1c(C(=O)NCc2ccc(F)cc2)cc2c(=O)n3ccccc3nc2n1Cc1cccnc1 | 71* | 22 | 65 | -9
Cc1cc(NC(=O)CSc2nc(CC(C)(C)C)nc3c2c(=O)n(C)c(=O)n3C)no1 | 2 | 0 | 88 | 1
COc1ccc(CC(=O)Nc2ccc(-c3nnc(-c4ccccc4)o3)cc2)cc1OC | 70*[fluorescence artefact?] | 51*[fluorescence artefact?] | 97 | -1
COc1cc(C2Nc3cccc4cccc(c34)N2)cc(OC)c1O | 54*[fluorescence artefact?] | 82*[fluorescence artefact?] | 46 | -2
COc1ccccc1-c1noc(-c2cccnc2)n1 | -7 | 2 | 95 | 6
Cc1occc1C(=O)Nc1ccccc1NC(=O)c1ccoc1C | 58* | 55* | 116 | 1

Screening data (PubChem)
